Shiga inhibitor – Shiga toxin inhibition. Vero cells, Shiga toxin protein synthesis inhibition reporter. inhibition, % at 38.7 µM. 290,000 tested, 9.2% active; in the data active means inhibition mostly above about 28%, no sharp cut-off; inactive means mostly below about 43%
Pf growth 96h – P. falciparum growth inhibition at 96 hours; P. falciparum luciferase reporter growth, 96 h; Potency, µM (series often up to 28.7 µM), hits mostly inhibitors; 320,000 tested, 6.9% active; AID 504834
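Infected RBCs, 2% Hct / 0.05% parasitemia final; luciferase-reporter P. falciparum; cpd 96 h, 37 C, 5% CO2; luciferase detection reagent; luminescence.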
CHX counter – counter-screen hit for Shiga toxin inhibitors, cycloheximide | cell reporter, cycloheximide protein synthesis inhibition counterscreen | max response, % | 300,000 tested, 12% active | AID 2314; in the data active means max response mostly above about 13%, no sharp cut-off; inactive means mostly below about 14%; further: read at 38.3 µM for the half of the compounds with a filed dose
HCMV inh – human cytomegalovirus inhibition. 410,000 tested, 4.5% active. HFF cells, HCMV-luciferase reporter, 72 h; hits give low values. activity change, negative = inhibition, % at 57.5 µM; in the data active means activity change below about -60%; inconclusive means no clear call, values can overlap the other calls; inactive means above about -39%
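Cell-based, HFFs, 1000 cells/well, 16 h 37C; cpds in DMSO + HCMV-luc, MOI 1 PFU/cell; 72 h 37C; OneGlo luminescence after 5 min RT; norm. to buffer vs Salinomycin 10uM.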
Pf growth 48h – inhibits P. falciparum growth in the first generation, 48 h; P. falciparum luciferase growth in erythrocytes, 48 h; Potency, µM (top dose mostly 28.7 µM), hits mostly inhibitors; AID 504832; 310,000 tested, 5.9% active
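Cell-based growth assay: transgenic P. falciparum expressing firefly luciferase, cultured in red cells within RPMI 1640 containing 0.5% w/v Albumax, 24 mM bicarbonate and gentamycin. A drop in luciferase activity indicates inhibition.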
HCV inhibitor – blocks hepatitis C virus; Huh7.5.1 HCVcc-Cre infection, luciferase reporter, 44 h; Potency, µM (titrated, usually from 41.8 µM), most hits filed as inhibitors; 340,000 tested, 3.4% active
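Compounds are dispensed onto cells plated 4 h earlier at 1,000 per well, with HCVcc-Cre virus (about 0.5 moi) added next. Following 44 h of culture, luminescent signal is measured for 15 sec after 15 min with substrate at room temperature.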
Numbers stand for hits; – = inactive; ? = inconclusive; · = no result shown; + = active, no number; [ ] = another dose, or the depositor's remark. Shown are actives, neighbours in structure and some others; about 21% of the full set was active somewhere. Unless noted, the call rests on the fitted dose curve; in most records, active means well fitted inhibition curve with a large enough effect; inconclusive means small, poorly fitted or top-dose-only effect, or another doubt; inactive means no such curve, though single readings can be large or run the other way.

SMILES	Shiga inhibitor	Pf growth 96h	CHX counter	HCMV inh	Pf growth 48h	HCV inhibitor
CCOc1ccc(CNC(=O)c2ccc3[nH]c(C)c(C)c3c2)cc1OC	·	·	·	+	·	·
C[C@H](NC(=O)c1nc[nH]c1C(=O)N1CCN(c2ccccc2)CC1)c1ccccc1	·	–	·	–	–	–
CCC(=O)N1CCC1(C)C(=O)Nc1cccc(OC)c1 (centres undefined)	·	·	·	–	·	·
CC1CCC(NC(=O)CCS(=O)(=O)c2ccc3c(c2)NC(=O)C(C)S3)CC1 (centres undefined)	–	–	–	–	–	–
CCc1ccc(C2CC(=O)Nc3c2c(=O)n(C)c2ncnn32)cc1 (centres undefined)	·	·	·	–	·	·
CCN(CC)P(=O)(c1ccccc1)c1c(C)nc2ccccn12 (centres undefined)	–	–	–	–	–	–
CC(=O)Nc1ccc(S(=O)(=O)NC2=C(N3CCN(c4ccc(F)cc4)CC3)C(=O)c3ccccc3C2=O)cc1	–	·	–	–	0.74µM	?
N#Cc1c(NC2CCCCC2)nc(-c2ccco2)c2c1CCCC2	–	?	–	·	·	–
N=C1c2ccccc2CN1c1ccc(S(=O)(=O)N2CCCCC2)cc1	–	–	–	?	–	–
Cc1ccc(NC(=O)C2=C(O)c3sccc3N(C)S2(=O)=O)cc1	–	–	23	–	–	–
COC(=O)c1c(C(=O)OC)c2ccccn2c1C(=O)c1ccc([N+](=O)[O-])cc1	–	–	–	-102	–	–
O=C(COC(=O)c1cc(=O)[nH]c2ccccc12)Nc1ccc(Cl)cn1	·	–	·	–	–	–
CC(/C=C/c1ccc(C)o1)=C\C(=O)O	–	–	–	–	–	–
Cc1cccc(CNC(=O)C2CCN(c3nn4cc(-c5ccc(F)cc5)nc4s3)CC2)c1	·	·	·	–	·	·
CC(C)CCn1c(SCC(=O)Nc2ccccc2C(F)(F)F)nc2nccnc2c1=O	–	?	–	–	?	–
Cc1cc(Cl)c(S(=O)(=O)N/N=C/c2ccc3c(c2)OCO3)c(Cl)c1	54	–	41	–	–	–
Cn1cccc1CNCCc1ccccc1	–	–	–	·	–	·
COc1ccccc1CNS(=O)(=O)c1ccc2c(c1)NC(=O)C(C)C(=O)N2 (centres undefined)	·	·	·	–	·	·
COc1ccc(S(=O)(=O)NCCc2cn3cccc(C)c3n2)cc1OC	–	–	–	–	–	?
Cc1ccc(CNC(=O)c2ccc(NC(=O)N3CCSc4ncccc43)cc2)cc1	·	·	·	–	·	·
CCOC(=O)N1CCN(C2=C(NS(=O)(=O)c3ccc(C)cc3)C(=O)c3ccccc3C2=O)CC1	–	3.3µM	–	?	8.3µM	–
O=C(/C=C/c1ccccc1)NC(=S)Nc1ccccc1O	81	–	33	–	–	–
COc1ccc(NC(C)=O)cc1S(=O)(=O)Nc1ccc(C(=O)N2CCCC2)cc1	–	?	–	–	–	–
CC(=O)Nc1ccc(OCC(O)Cn2ccnc2)cc1 (centres undefined)	78	–	35	–	–	–
COc1ccc(OC)c(-n2c(=S)[nH]c3cc(C(=O)N(C)Cc4ccccc4)ccc3c2=O)c1	–	9.3µM	–	–	?	–
SMILES	Shiga inhibitor	Pf growth 96h	CHX counter	HCMV inh	Pf growth 48h	HCV inhibitor
Cc1ccc(-c2nnc(SCc3nc4ccccc4[nH]3)n2Cc2ccco2)cc1	–	?	–	–	?	–
COc1ccc(CN2C(=O)C(n3cccc3)c3ccccc32)cc1 (centres undefined)	·	·	·	–	·	·
O=C1CCCN1CCCNS(=O)(=O)c1ccc(F)c(F)c1	–	?	–	–	–	–
Cc1c(Nc2nc(-c3ccc(Cl)cc3)cs2)c(=O)n(-c2ccccc2)n1C	–	13µM	–	?	–	?
O=C1c2cccc3c([N+](=O)[O-])ccc(c23)C(=O)N1Cc1cccnc1	–	–	–	-73	?	?
CCN(Cc1ccccc1)C1CCN(Cc2ccccc2)CC1	–	–	–	·	?	–
CCN(CC)CCNC(=O)C1(O)c2cc(Br)ccc2NC(=O)N1c1c(F)cccc1F (centres undefined)	–	–	–	–	–[0.00184 µM]	–
CC1=C(C(=O)Nc2ccccc2)C(c2ccco2)C(C#N)=C(SCc2ccccc2)N1 (centres undefined)	–	·	–	·	8.3µM	?
CCCC(=O)Oc1ccc(N(C(=O)CCC)S(=O)(=O)c2cccc([N+](=O)[O-])c2)cc1	–	4.7µM	–	–	–	–
COc1ccc(NC(=O)c2ccc3[nH]c(C)c(C)c3c2)cc1	48	–	39	?	–	–
Cc1cccn2cc(-c3ccccc3)nc12	64	?	52	–	–	–
Cc1ccc(Nc2nc(CSc3nnc(-c4ccncc4)n3C)cs2)cc1	54	–	25	–	–	–
Cc1cc(NC(=O)CSc2nc3c(cc2C#N)CCC3)no1	97.1	–	28.7	–	–	–
CCN(C(=O)c1cc2ccccc2oc1=O)c1cccc(C)c1	78	?	53	–	·	–
Cc1ccc(Nc2nc3ccc(Cl)cc3n3cnnc23)cc1F	–	?	–	–	10µM	?
c1ccc2c[n+](CCCCCCCCCC[n+]3ccc4ccccc4c3)ccc2c1	·	·	·	-81	·	·
COc1ccc2nc(NNC(=O)COc3ccccc3)sc2c1	–	–	–	–	–	–
Cc1c(C=O)c2ccccn2c1C(=O)c1cccc([N+](=O)[O-])c1	–	?	–	–	–	?
Cc1cccn2cc(CCNS(=O)(=O)c3cccs3)nc12	–	–	21	–	–	–
COC(=O)c1c(NC(=O)c2nc3ccccc3s2)sc2c1CCN(C(C)=O)C2	–	10µM	–	·	·	–
COc1ccc([N+](=O)[O-])cc1-n1cnnn1	–	1.47µM	–	–	–	–
O=C(/C=C/c1ccccc1)NCCO	·	–	·	·	–	·
O=C(Cn1ccnc1)c1ccc(Cl)cc1	–	–	–	–	–	–
Cc1ccc(Nc2nc(Cl)c(C=O)s2)cc1Cl	–	–	23	–	–	?
CC(=O)N1CCc2c(sc(NC(=O)c3ccc(S(=O)(=O)N(C)C)cc3)c2C#N)C1	·	·	·	–	·	–
SMILES	Shiga inhibitor	Pf growth 96h	CHX counter	HCMV inh	Pf growth 48h	HCV inhibitor
CCN(CC(=O)Nc1c(F)cccc1F)C(=O)c1nn(C)c(=O)c2ccccc12	·	–	·	–	–	–
CC1(C)Cc2c(C#N)c(NCCN3CCOCC3)nc(-c3ccco3)c2CO1	–	10µM	–	–	13µM	?
COc1ccc(C)cc1NC(=O)c1sc2nc(-c3ccc(F)cc3)cn2c1C	·	·	·	–	·	·
Cc1ccc(C2=NC3(CCCC3)NC2=S)cc1	–	–	22	–	–	–
O=C(c1cccc(Cl)c1)N1CCCC(c2ccc(Cl)cc2)=N1	–	3.7µM	–	–	?	7.9µM
Cc1cccc(-c2nc(N3CCN(c4ccc(F)cc4)CC3)c3ccccc3n2)c1	·	·	·	–	·	·

Compound activity deposited in PubChem by National Center for Advancing Translational Sciences (NCATS).
